“And” between values parts separate entries of the source, which are not always exact repeats. Equal entries are not always repeated. Inconclusive results are not listed. Some compounds were tested as several samples or in several runs, with calls that do not always agree. The source made the active and inactive calls. Unless noted, calls follow the shape of the full dose curve.
Target: Peroxisome proliferator-activated receptor delta (Homo sapiens) (UniProt Q03181)
Assay: qHTS assay for small molecule antagonists of peroxisome proliferator-activated receptor delta signaling (AID 588535; active = well fitted inhibition curve with a large enough effect in the signal ratio, with a control signal flat, not every such curve was filed as active; the % refers to the signal ratio)
Settings: HEK293T PPARd-UAS-bla, beta-lactamase FRET ratio, 18 h; series mostly up to 76.7 µM; activity change, negative = inhibition: at the top concentration
Outline: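 Compounds tested in titration on PPAR-delta-UAS-bla HEK293T cells grown in charcoal/dextran-stripped serum (2%); beta-lactamase activity read via CCF4 emission at 460 and 530 nm.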

Chain of Peroxisome proliferator-activated receptor delta (Homo sapiens) (Q03181 whole entry, looked up): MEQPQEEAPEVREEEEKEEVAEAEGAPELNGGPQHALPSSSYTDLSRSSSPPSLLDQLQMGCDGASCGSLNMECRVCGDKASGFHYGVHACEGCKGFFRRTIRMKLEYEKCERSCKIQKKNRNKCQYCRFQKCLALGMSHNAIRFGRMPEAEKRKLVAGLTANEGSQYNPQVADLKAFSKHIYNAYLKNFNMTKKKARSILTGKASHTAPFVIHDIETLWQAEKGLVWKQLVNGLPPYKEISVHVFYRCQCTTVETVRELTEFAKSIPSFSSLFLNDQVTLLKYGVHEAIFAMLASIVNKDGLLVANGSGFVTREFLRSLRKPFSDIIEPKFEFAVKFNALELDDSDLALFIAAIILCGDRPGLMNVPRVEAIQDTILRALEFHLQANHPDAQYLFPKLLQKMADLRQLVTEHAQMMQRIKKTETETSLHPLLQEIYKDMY

| Compound | Potency | activity change, negative = inhibition |
| --- | --- | --- |
| CNC(=O)O/N=C/C(C)(C)SC | inactive |  |
| C=CCc1ccc(OC)cc1 |  | -9.2% (inactive) |
| ClC1=C(Cl)C2(Cl)C3C(Cl)C=CC3C1(Cl)C2(Cl)Cl (centres undefined) |  | -19.2% (inactive) |
| ClC(Cl)=C(c1ccc(Cl)cc1)c1ccc(Cl)cc1 | inactive |  |
| COP(=S)(OC)Oc1ccc([N+](=O)[O-])cc1 |  | -15.5% (inactive) |

Target: Peroxisome proliferator-activated receptor gamma (Homo sapiens) (UniProt P37231)
Sequence (P37231 whole entry, looked up): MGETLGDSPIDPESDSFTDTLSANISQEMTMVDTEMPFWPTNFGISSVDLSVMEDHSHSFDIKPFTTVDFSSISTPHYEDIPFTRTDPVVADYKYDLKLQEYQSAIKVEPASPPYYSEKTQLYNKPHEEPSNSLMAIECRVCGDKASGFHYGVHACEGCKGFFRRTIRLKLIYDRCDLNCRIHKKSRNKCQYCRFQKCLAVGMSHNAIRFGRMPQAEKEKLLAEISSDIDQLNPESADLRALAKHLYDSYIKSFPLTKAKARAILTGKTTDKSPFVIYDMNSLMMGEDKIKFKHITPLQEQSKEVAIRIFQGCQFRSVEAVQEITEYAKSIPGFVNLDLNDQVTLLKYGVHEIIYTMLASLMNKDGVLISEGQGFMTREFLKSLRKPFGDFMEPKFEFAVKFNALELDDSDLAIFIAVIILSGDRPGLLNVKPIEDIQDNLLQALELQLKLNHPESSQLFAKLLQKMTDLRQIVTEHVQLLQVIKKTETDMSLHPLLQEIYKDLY
Assay: qHTS assay for small molecule agonists of peroxisome proliferator-activated receptor gamma signaling (AID 588536; active = well fitted curve in the direction sought with a large enough effect in the signal ratio, with a control signal flat, not every such curve was filed as active; the % refers to the signal ratio;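 also: 0% = DMSO basal wells and 100% = rosiglitazone at 2 µM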)
Settings: HEK293 PPARg-UAS-bla, beta-lactamase ratio, 16 h, percent of rosiglitazone response, DMSO as zero; series mostly up to 76.7 µM; activation: at the top concentration
Outline: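 Cells were plated and held 6–6.5 h at 37 C, then compounds were added as a titration series. After a further 16 h, CCF4 dye was loaded for 2 h at room temperature and emission at 460/530 nm recorded.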

| Compound | activation | outcome |
| --- | --- | --- |
| ClC1=C(Cl)C2(Cl)C3C4C=CC(C4)C3C1(Cl)C2(Cl)Cl (centres undefined) | -12.4% (inactive) |  |
| c1ccc(N=Nc2ccccc2)cc1 |  | inactive |
| CNC(=O)O/N=C/C(C)(C)SC |  | inactive |
| CCNc1nc(Cl)nc(NC(C)C)n1 |  | inactive |
| C=CCc1ccc(OC)cc1 | 2.08% (inactive) |  |
| ClC1=C(Cl)C2(Cl)C3C4CC(C5OC45)C3C1(Cl)C2(Cl)Cl (centres undefined) | 0.0346% (inactive) |  |
| ClC(Cl)=C(c1ccc(Cl)cc1)c1ccc(Cl)cc1 |  | inactive |
| CCc1cccc(CC)c1N(COC)C(=O)CCl | -13.9% (inactive) |  |
| C/C=C/c1ccc2c(c1)OCO2 | 0.937% (inactive) |  |
| C=CCc1ccc2c(c1)OCO2 | -0.619% (inactive) |  |
| COP(=S)(OC)Oc1ccc([N+](=O)[O-])cc1 | -4.65% (inactive) |  |

Target: Peroxisome proliferator-activated receptor gamma (Homo sapiens) (UniProt P37231)
Assay: qHTS assay for small molecule antagonists of peroxisome proliferator-activated receptor gamma signaling (AID 588537; active = well fitted inhibition curve with a large enough effect in the signal ratio, with a control signal flat, not every such curve was filed as active; the % refers to the signal ratio; also: potency is read from the fitted curve at half-maximal effect;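 as to activity, negative = inhibition: reporter cells co-stimulated with 50 nM rosiglitazone agonist during compound treatment; % of control where 0% means no effect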)
Settings: HEK293 PPARg-UAS-bla, beta-lactamase ratio, antagonist mode; series mostly up to 76.8 µM; activity, negative = inhibition: at the top concentration
Outline: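 HEK293 cells, PPAR-gamma-UAS-bla, 3000/well. Pre-incubation 6-6.5 h, 37 C. Compound titration with rosiglitazone 50 nM final, 16 h. CCF4 dye, 2 h RT, dual-emission fluorescence.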

| Compound | activity, negative = inhibition | Potency |
| --- | --- | --- |
| ClC1=C(Cl)C2(Cl)C3C4C=CC(C4)C3C1(Cl)C2(Cl)Cl (centres undefined) | 5.68% (inactive) |  |
| c1ccc(N=Nc2ccccc2)cc1 | 6.47% (inactive) |  |
| CNC(=O)O/N=C/C(C)(C)SC |  | inactive and 39.8 µM (active) |
| CCNc1nc(Cl)nc(NC(C)C)n1 | -4.44% (inactive) |  |
| C=CCc1ccc(OC)cc1 | 5.61% (inactive) |  |
| ClC1=C(Cl)C2(Cl)C3C(Cl)C=CC3C1(Cl)C2(Cl)Cl (centres undefined) | -6.68% (inactive) |  |
| ClC(Cl)=C(c1ccc(Cl)cc1)c1ccc(Cl)cc1 |  | inactive |
| COP(=S)(OC)Oc1ccc([N+](=O)[O-])cc1 | 6.64% (inactive) |  |

Target: Vitamin D3 receptor (Homo sapiens) (UniProt P11473)
Sequence (P11473 whole entry, looked up): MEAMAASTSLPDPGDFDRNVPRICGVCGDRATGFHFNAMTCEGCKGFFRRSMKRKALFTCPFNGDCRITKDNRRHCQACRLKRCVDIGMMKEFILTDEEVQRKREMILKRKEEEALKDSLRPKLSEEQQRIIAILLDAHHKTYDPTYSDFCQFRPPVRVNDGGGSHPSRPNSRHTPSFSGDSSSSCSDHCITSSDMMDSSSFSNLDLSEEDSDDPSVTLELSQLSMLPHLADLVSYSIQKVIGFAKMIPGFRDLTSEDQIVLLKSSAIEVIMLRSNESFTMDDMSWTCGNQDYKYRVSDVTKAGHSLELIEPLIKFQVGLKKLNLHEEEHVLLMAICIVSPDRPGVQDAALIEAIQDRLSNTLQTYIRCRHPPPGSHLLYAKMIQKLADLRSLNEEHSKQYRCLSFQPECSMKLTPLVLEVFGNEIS
Assay: qHTS assay for small molecule antagonists of vitamin D receptor signaling (AID 588541);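 also: receptor activated by calcitriol during compound treatment; % is scaled to controls: 0 for no effect and ±100 for the full control effect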
Settings: HEK293T VDR-UAS-bla, beta-lactamase ratio, antagonist mode; series mostly up to 76.7 µM; activity change, negative = inhibition: at the top concentration
Outline: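 VDR-UAS-bla HEK293T cells (2000/well, 2% charcoal-stripped FBS) were treated with titrated compounds plus 1-alpha,25-dihydroxyvitamin D3 (50 nM or 3 nM final) for 16 h at 37 C. CCF4 beta-lactamase fluorescence was read; Hill fits gave IC50.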

| Compound | outcome | activity change, negative = inhibition |
| --- | --- | --- |
| O=C(O)COc1ccc(Cl)cc1Cl | inactive |  |
| ClC1=C(Cl)C2(Cl)C3C4C=CC(C4)C3C1(Cl)C2(Cl)Cl (centres undefined) |  | -0.376% (inactive) |
| O=S1OCC2C(CO1)C1(Cl)C(Cl)=C(Cl)C2(Cl)C1(Cl)Cl (centres undefined) |  | -9.95% (inactive) |
| c1ccc(N=Nc2ccccc2)cc1 | inactive |  |
| CCNc1nc(Cl)nc(NC(C)C)n1 | inactive |  |
| ClC1=C(Cl)C2(Cl)C3C4CC(C5OC45)C3C1(Cl)C2(Cl)Cl (centres undefined) |  | 1.66% (inactive) |
| ClC(Cl)=C(c1ccc(Cl)cc1)c1ccc(Cl)cc1 | inactive |  |
| C/C=C/c1ccc2c(c1)OCO2 |  | -1.53% (inactive) |
| C=CCc1ccc2c(c1)OCO2 |  | 3.24% (inactive) |
| COP(=S)(OC)Oc1ccc([N+](=O)[O-])cc1 | inactive |  |

— PubChem BioAssay (NCATS)
